Rab9 promoter act = activators of Rab9 promoter | Huh7 Rab9 promoter-luciferase reporter, luminescence, 24 h | Potency, µM (series often up to 9.22 µM), inactives show top-dose activation, negative = inhibition, usual class: activators | actives 2.8% (n = 320,000) | AID 485297; also: % of control where 0% means no effect; nearly all actives have a fitted effect of over 60% in size
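Steps: seed 1500 Huh7 Rab9-luc cells per well, rest 2 h at 37 °C; add compound in DMSO; incubate 24 h; add luciferase reagent, 10 min ambient; read luminescence.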
FLuc modulator = inhibits or activates purified firefly luciferase, miR-21 counter-screen; P08659; purified FLuc, Km substrates, luminescence inhibition; Potency, µM (series often up to 57.5 µM), for the others: top-dose activity change, negative = inhibition, actives largely listed as inhibitors; actives 6.9% (n = 360,000); AID 588342;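 also: plate controls were vehicle for no effect and reference inhibitor for full effect; nearly all actives have a fitted effect of over 55% in size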
Target sequence (P08659 whole entry, looked up): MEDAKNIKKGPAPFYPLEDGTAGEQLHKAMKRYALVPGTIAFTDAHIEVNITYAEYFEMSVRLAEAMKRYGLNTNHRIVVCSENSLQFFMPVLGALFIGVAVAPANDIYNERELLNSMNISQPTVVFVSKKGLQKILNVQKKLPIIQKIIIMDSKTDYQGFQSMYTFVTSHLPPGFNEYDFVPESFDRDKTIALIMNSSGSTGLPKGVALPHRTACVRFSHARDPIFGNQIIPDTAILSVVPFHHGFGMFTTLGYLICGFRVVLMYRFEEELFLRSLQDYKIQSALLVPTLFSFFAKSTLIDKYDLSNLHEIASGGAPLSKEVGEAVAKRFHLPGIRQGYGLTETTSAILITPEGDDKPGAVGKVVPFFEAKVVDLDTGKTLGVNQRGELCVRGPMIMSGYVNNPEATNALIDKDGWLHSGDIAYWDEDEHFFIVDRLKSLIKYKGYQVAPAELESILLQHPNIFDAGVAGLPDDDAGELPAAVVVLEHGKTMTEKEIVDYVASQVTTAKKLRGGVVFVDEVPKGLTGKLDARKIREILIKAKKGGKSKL
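Purified P. pyralis luciferase, 10 nM final, with Km-level 10 uM D-luciferin and 10 uM ATP in 50 mM Tris acetate pH 7.5, 10 mM Mg acetate, 0.01% Tween-20, 0.05% BSA; 6-point qHTS titration about 60 µM downward; luminescence read.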
ELG1 genotoxic = genotoxicity induction in ELG1-luciferase HEK293T cells; HEK293T ELG1-luciferase reporter, luminescence, 16 h; Potency, µM (doses to about 46 µM), for the others: at the top dose activity change, positive = activation, usual class: activators; actives 1.3% (n = 330,000); also: % of control where 0% means no effect; nearly all actives have a fitted effect of over 60% in size
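Luminescence read-out: rising ELG1-luciferase signal, reflecting elevated ELG1 protein under genetic stress, flags genotoxic compounds. Cells were treated for 16 hr at 37 °C before ONE-Glo detection.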
NPC1 prom act = activates the NPC1 promoter. actives 2.4% (n = 320,000). Huh7 NPC1 promoter luciferase reporter, 24 h. Potency, µM (highest dose often 9.22 µM), for inactives: top-dose activation, most hits filed as activators; also: % of control where 0% means no effect; nearly all actives have a fitted effect of over 60% in size
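Stably transfected Huh7 (NPC1 promoter→luciferase), 1500 cells/well in Opti-MEM + 10% FBS, 2 h settle, then compound 24 h at 37 °C. Luminescence after 10 min with Amplite reagent.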
SMN2 splice up = enhancers of SMN2 splice variant expression; HEK293 SMN2-luciferase splicing reporter, luminescence, 30-36 h; Potency, µM (doses to about 46.1 µM), for inactives: top-dose activity change, positive = activation, most hits filed as activators; actives 2.8% (n = 210,000); AID 1458; also: % of control where 0% means no effect; nearly all actives have a fitted effect of over 55% in size
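qHTS luciferase splicing reporter: luminescence rises when SMN2 exon 7 is included in transfected HEK293 cells. Compound exposure lasted 30-36 h at 37C, with 4.5 mM final sodium butyrate as control, followed by a ONE-Glo read.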
ELG1 repair inh = inhibitors of ELG1-dependent DNA repair in HEK293T cells. Potency, µM (top dose mostly 46.1 µM), without a hit: at the highest dose activity change, negative = inhibition, actives largely listed as inhibitors. actives 2.3% (n = 330,000). AID 504467. HEK293T ELG1-luciferase reporter, luminescence, 16 h; DNA damage induced by 5-fluorouridine; also: % is scaled to controls: 0 for no effect and ±100 for the full control effect; nearly all actives have a fitted effect of over 55% in size
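Step one: seed 2,000 cells per well. Step two: pin-transfer compound or DMSO alongside 5-fluorouridine. Step three: incubate 16 hr, 37 °C, 5% CO2. Step four: add ONE-Glo, wait 30 min, read luminescence.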
* marks the source's active call; other numbers are inactive results; ? = inconclusive; / = not tested or not shown. Hits are enriched below; roughly 9.2% of the tested compounds scored in any of these assays. Calls follow the shape of the dose curve; as a rule, active = well fitted curve in the direction sought with a large enough effect; inconclusive = small, poorly fitted or top-dose-only effect, or another doubt; inactive = no such curve, though single readings can be large; an effect the other way counts as inactive or inconclusive. Potency is read from the fitted curve at half-maximal effect.

SMILES	Rab9 promoter act	FLuc modulator	ELG1 genotoxic	NPC1 prom act	SMN2 splice up	ELG1 repair inh
CNc1sc(C(=O)c2cccs2)c(N)c1-c1nc2ccccc2s1	2.82µM*	2.69µM*	?	3.98µM*	5.01µM*	?
CNC(=O)c1ccc2snnc2c1	-2.4%	-0.6%	-7.3%	-1.4%	2.3%	9.4%
C/C(=N\NC(=O)c1ccccc1)c1ccc(NC(=O)c2cccs2)cc1	?	?	?	28.1%	/	?
Cc1c(NC(=O)c2ccccc2N)cccc1C(=O)O	1.78µM*	9.53µM*	?	1.26µM*	/	?
Cc1ccccc1OCC(=O)N/N=C/c1ccc2c(c1)OCCO2	-0.7%	26.9µM*	3.6%	1.2%	12.3%	5.7%
CC(C)c1ccc(OCc2nc(-c3ccccn3)no2)c(Br)c1	0.447µM*	0.953µM*	?	0.398µM*	6.31µM*	?
COc1cc([N+](=O)[O-])cc(/C=N/NC(=O)Cn2nc(C)cc2C)c1O	-2.6%	2.5%	-4.3%	-1.9%	/	-27.9%
Cc1cc(C(=O)Nc2cc(C)n(Cc3ccc(Cl)cc3)n2)no1	-2.0%	-25.0%	-3.4%	4.7%	-18.0%	-19.5%
Cc1ccc(OCC(=O)N2CCCCC2)c(Br)c1	?	?	14.7%	?	20µM*	?
CC(=O)c1ccc(NS(=O)(=O)c2ccc(C)cc2)cc1	-0.5%	0.9%	5.4%	1.2%	-13.3%	22.6%
CCOC(=O)C1CCN(C(=O)C2COc3ccccc3C2)CC1 (centres undefined)	/	-4.1%	/	/	/	/
COc1cc(/C=N/N(C)C)ccc1OC(=O)c1cccs1	10.5%	26.9µM*	7.6%	-5.7%	2.4%	5.1%
O=C(N/N=C/c1c(Cl)cccc1Cl)c1n[nH]c2c1CCCC2	2.82µM*	6.75µM*	?	2.82µM*	17.8µM*	?
Cc1ccccc1C(=O)O/N=C(\N)c1ccc([N+](=O)[O-])cc1	?	19µM*	?	?	/	?
Cc1cc(C(=O)Cn2cnc3ccccc3c2=O)c(C)n1C1CC1	?	-15.0%	5.17µM*	?	/	?
O=C(Nc1ccccc1)OCCOc1ccccc1	0.891µM*	10.7µM*	11.6µM*	3.98µM*	?	?
COc1ccc(NC(=S)NC(=O)/C=C/c2ccccc2)cc1	11.3%	6.6%	-0.4%	0.5%	/	1.6%
Cc1cc(C)c(S(=O)(=O)n2c([N+](=O)[O-])cnc2C)c(C)c1	-1.3%	-0.1%	-2.0%	0.4%	8.7%	16.4%
Cc1cccc(-c2noc(CN(C(=O)c3ccc(C)c(C)c3)C(C)C)n2)c1	/	0.2%	/	/	-71.0%	/
COc1cc(/C=C/C(=O)NCc2nc3ccccc3[nH]2)cc(OC)c1OC	-5.6%	-0.7%	?	-3.5%	/	?
O=C(CCCn1c(=O)c2cccn2c2ccccc21)NCc1ccccc1Br	/	-0.1%	/	/	/	/
O=C(NCCc1ccccc1)C(=O)Nc1cccc(Br)c1	/	0.4%	/	/	-1.6%	/
O=C(NC(C(=O)N/N=C/c1ccccc1)c1n[nH]c(=O)c2ccccc12)c1ccccc1 (centres undefined)	?	19µM*	4.0%	-0.4%	/	0.0%
O=C(CSc1nnc(-c2ccccc2)o1)Nc1ccccc1F	0.0032µM*	-12.1%	?	22.8%	0.794µM*	?
COc1ccc(-n2c(SCC(=O)Nc3ccc(NC(C)=O)cc3)nc3c([nH]c4ccccc43)c2=O)cc1OC	6.0%	-5.7%	13.1%	8.6%	/	-9.8%
CC(C)CNS(=O)(=O)c1ccc(CCC(=O)N2CCN(Cc3ccc4c(c3)OCO4)CC2)cc1	-13.0%	-1.6%	-7.3%	-5.3%	-61.6%	9.2µM*
C=CCn1c(=O)/c(=C/c2ccc(Cl)cc2)s/c1=C(/C#N)c1nnc2n1CCCCC2	0.5%	3.6%	-33.2%	-3.5%	12.4%	20.6µM*
C/C(=N/Nc1ccccc1C(=O)O)c1cccs1	3.55µM*	19µM*	?	?	/	?

Assay outcomes from PubChem BioAssay.
